Test systems include K-562 leukemia; MALME-3M melanoma; MDA-MB-231 breast; RXF 393 renal; SF-268 CNS; SF-295 CNS; SF-539 CNS; UACC-257 melanoma; M14 melanoma; HT29 colon; SNB-19 CNS; U251 CNS; SK-MEL-5 melanoma; UACC-62 melanoma; LOX IMVI melanoma; SK-MEL-28 melanoma; SK-MEL-2 melanoma; HCT-15 colon; SNB-75 CNS; PC-3 prostate.
Common to all, as to assay: NCI-60 one-dose screen, 48 h (100 = growth as untreated, 0 = no growth, -100 = all killed)
Common to all, as to details: 10 µM unless noted

This is part of a sample that, as a whole, favours compounds with a hit. Of some 83,000 tested, about 20% had one in any assay.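 Cell lines were cultured in 96-well plates, exposed to a single compound concentration, and assessed for percent growth 48 hours later.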 Values without a mark were called inactive. Activity calls are given as the source filed them. The calls were made as follows: active = growth percent below 10; inactive = the rest.

With `CC1=NN(c2ccccc2Cl)C(=O)/C1=C\c1cn(S(=O)(=O)c2ccc(C)cc2)c2ccccc12`, the growth in the experiment on K-562 leukemia is 138%; in the experiment with MALME-3M melanoma it was 114%; with MDA-MB-231 breast, 85.4%; in the experiment on RXF 393 renal, 137%; in the experiment with SF-268 CNS it was 104%; in the experiment with SF-295 CNS, 114%. Moreover, the growth is 114% with SF-539 CNS; 115% in the experiment with UACC-257 melanoma; 82.1% with M14 melanoma; 122% in the experiment with HT29 colon; 114% in the experiment on SNB-19 CNS; 103% in the experiment on U251 CNS. Besides, the growth is 106% in the experiment with SK-MEL-5 melanoma; 86.5% in the experiment on UACC-62 melanoma; 97.4% in the experiment on LOX IMVI melanoma; 125% in the experiment with SK-MEL-28 melanoma; 114% in the experiment with SK-MEL-2 melanoma.

On to `N=C(N)/N=C(\CCc1nc2ccccc2[nH]1)c1nc2ccccc2[nH]1`, for which the growth in the experiment on K-562 leukemia was 98.4%; with MALME-3M melanoma, 96.9%; in the experiment with MDA-MB-231 breast it was 100%; in the experiment with RXF 393 renal, 116%; in the experiment on SF-268 CNS it was 112%; with SF-295 CNS, 120%. For the same molecule, the growth with SF-539 CNS is 97.1%; in the experiment with UACC-257 melanoma, 109%; in the experiment on M14 melanoma, 96.4%; with HCT-15 colon, 106%; with SNB-75 CNS it was 82.5%; in the experiment on SNB-19 CNS, 93.6%. In addition, the growth is 103% in the experiment with U251 CNS; 98% in the experiment with SK-MEL-5 melanoma; 82.2% in the experiment with UACC-62 melanoma; 85.4% in the experiment on LOX IMVI melanoma; 100% in the experiment on SK-MEL-28 melanoma.

As for `COc1ccc2c(c1)C(=O)c1c-2c(=O)n(CCCCCCC(=O)NO)c2ccccc12`, the growth in the experiment with K-562 leukemia is 8.79% (active); in the experiment with MALME-3M melanoma it was -23.1% (active); in the experiment on MDA-MB-231 breast, -5.72% (active); in the experiment with RXF 393 renal, -60.9% (active); in the experiment on SF-268 CNS, 10.1%; in the experiment on SF-295 CNS, -33.7% (active). Also, the growth with SF-539 CNS is 7.21% (active); in the experiment on UACC-257 melanoma, -6.3% (active); with M14 melanoma, -0.387% (active); in the experiment with HT29 colon it was 3.51% (active); in the experiment on SNB-75 CNS, 29.7%; in the experiment on U251 CNS it was -58.8% (active). The growth is -8.27% (active) with PC-3 prostate; -85.7% (active) in the experiment with SK-MEL-5 melanoma; -55.5% (active) with UACC-62 melanoma; -82% (active) in the experiment on LOX IMVI melanoma; -18% (active) with SK-MEL-28 melanoma; 10.4% in the experiment with SK-MEL-2 melanoma.

On to `CC(=O)c1nc2ccccc2n1CCn1cc(CC(N)C(=O)O)c2ccccc21` (stereo not drawn), for which the growth with K-562 leukemia is 92.5%; with MALME-3M melanoma, 100%; with MDA-MB-231 breast, 77.3%; in the experiment with RXF 393 renal, 120%; with SF-268 CNS, 110%; in the experiment with SF-295 CNS, 110%. Further, the growth in the experiment with SF-539 CNS was 101%; with UACC-257 melanoma it was 110%; with M14 melanoma, 103%; in the experiment with HCT-15 colon, 96.3%; in the experiment with SNB-19 CNS, 92.6%; with U251 CNS it was 102%. Moreover, the growth in the experiment on SK-MEL-5 melanoma is 96.1%; in the experiment with UACC-62 melanoma it was 79.5%; in the experiment with LOX IMVI melanoma, 89.4%; in the experiment on SK-MEL-28 melanoma, 109%.

In the case of `Cc1cc(=O)n2n1-c1ccc(Cl)cc1NC(=O)C2`, the growth was 104% in the experiment with K-562 leukemia; 103% in the experiment on MALME-3M melanoma; 122% in the experiment on MDA-MB-231 breast; 104% with RXF 393 renal; 109% in the experiment on SF-268 CNS; 98.2% in the experiment on SF-295 CNS. Further, the growth in the experiment with SF-539 CNS was 99%; in the experiment on UACC-257 melanoma, 89%; in the experiment on M14 melanoma, 115%; with HCT-15 colon, 101%; in the experiment on SNB-19 CNS, 97.5%; with U251 CNS it was 95.2%. Also, the growth was 89.8% in the experiment with PC-3 prostate; 97.5% in the experiment on SK-MEL-5 melanoma; 107% in the experiment on UACC-62 melanoma; 98.6% in the experiment with LOX IMVI melanoma; 101% with SK-MEL-28 melanoma; 118% with SK-MEL-2 melanoma.

For the molecule `COc1ccc(-c2cc(Cc3cccs3)c(=O)n(Cn3ccc4ccccc43)n2)cc1`, the growth in the experiment with K-562 leukemia is 105%; in the experiment with MALME-3M melanoma it was 106%; with MDA-MB-231 breast it was 100%; in the experiment with RXF 393 renal it was 116%; in the experiment with SF-268 CNS, 110%; with SF-295 CNS, 101%. Moreover, the growth was 101% in the experiment with SF-539 CNS; 103% with UACC-257 melanoma; 106% in the experiment with M14 melanoma; 98.4% in the experiment with HCT-15 colon; 92.6% in the experiment with SNB-75 CNS; 102% in the experiment with SNB-19 CNS. For the same molecule, the growth with U251 CNS was 104%; in the experiment on SK-MEL-5 melanoma, 104%; in the experiment on UACC-62 melanoma it was 87.7%; in the experiment with LOX IMVI melanoma, 96.5%; in the experiment with SK-MEL-28 melanoma, 114%.

In the case of `c1ccc(Nc2nnc(-c3cc(-c4cccnc4)n(-c4ccccc4)n3)s2)cc1`, the growth in the experiment on K-562 leukemia was 36.1%; in the experiment on MALME-3M melanoma it was 83.3%; with MDA-MB-231 breast, 35.6%; in the experiment with RXF 393 renal it was 71.8%; with SF-268 CNS, 113%; with SF-295 CNS, 40.8%. Moreover, the growth was 104% in the experiment with SF-539 CNS; 139% in the experiment with UACC-257 melanoma; 8.1% (active) in the experiment on HCT-15 colon; 3.7% (active) in the experiment on HT29 colon; 102% in the experiment with SNB-75 CNS; 102% in the experiment with SNB-19 CNS. The growth with U251 CNS is 69.5%; in the experiment with PC-3 prostate, 82.4%; in the experiment on SK-MEL-5 melanoma, 69.9%; in the experiment on UACC-62 melanoma it was 84.1%; with LOX IMVI melanoma, 69.8%; in the experiment with SK-MEL-28 melanoma it was 106%. In the experiment on SK-MEL-2 melanoma, the growth is 96.5%.

For `Clc1ccc([C@@H]2C[C@@H]3Cc4cc(Br)c5ccccc5c4N2O3)c(Cl)c1`, the growth with K-562 leukemia was 23.8%; with MALME-3M melanoma, 61.7%; in the experiment on MDA-MB-231 breast, 89.1%; in the experiment on RXF 393 renal, 88.9%; with SF-268 CNS, 85.8%; with SF-295 CNS it was 65.5%. Besides, the growth with SF-539 CNS was 91.4%; with UACC-257 melanoma, 66.1%; in the experiment with M14 melanoma it was 75.6%; with SNB-75 CNS, 56.2%; in the experiment with SNB-19 CNS it was 83.8%; in the experiment on U251 CNS, 60.6%. Further, the growth is 93.8% in the experiment on SK-MEL-5 melanoma, 62.8% in the experiment with UACC-62 melanoma, 72.1% in the experiment with LOX IMVI melanoma and 69.9% in the experiment with SK-MEL-28 melanoma.

Take `OCc1nnn(-c2ccccc2)c1CO`: the growth was 132% with K-562 leukemia; 122% in the experiment with MALME-3M melanoma; 107% in the experiment on MDA-MB-231 breast; 104% in the experiment with RXF 393 renal; 105% in the experiment with SF-268 CNS; 115% in the experiment with SF-295 CNS. Besides, the growth was 116% with SF-539 CNS; 124% in the experiment on UACC-257 melanoma; 110% with M14 melanoma; 103% in the experiment on HT29 colon; 94.8% in the experiment on SNB-75 CNS; 115% in the experiment with SNB-19 CNS. The growth in the experiment with U251 CNS is 104%; in the experiment on SK-MEL-5 melanoma, 107%; with UACC-62 melanoma, 101%; in the experiment on LOX IMVI melanoma it was 100%; in the experiment with SK-MEL-28 melanoma it was 128%; with SK-MEL-2 melanoma, 113%.

On to `Cc1cc(NC(=O)Nc2cccc3ccccc23)no1`, for which the growth in the experiment with K-562 leukemia is 92.4%; in the experiment on MALME-3M melanoma it was 101%; in the experiment on MDA-MB-231 breast it was 112%; in the experiment with RXF 393 renal, 99.6%; with SF-268 CNS, 108%; in the experiment with SF-295 CNS, 103%. Besides, the growth in the experiment on SF-539 CNS is 97.2%; with UACC-257 melanoma, 105%; with M14 melanoma it was 107%; with HT29 colon, 108%; in the experiment on SNB-75 CNS, 91.4%; in the experiment on SNB-19 CNS it was 105%. Also, the growth is 93.6% in the experiment with U251 CNS; 99% in the experiment with SK-MEL-5 melanoma; 90.6% in the experiment with UACC-62 melanoma; 116% in the experiment on SK-MEL-28 melanoma; 101% in the experiment with SK-MEL-2 melanoma.

The values above are taken from PubChem BioAssay (NCI).
